Our source for the binding signal values is paper PMC12136788.

The labels stand for the following.
T1: UNK ZnF1-3 (human, UniProt Q9C0B0 31-174)
T1 sequence: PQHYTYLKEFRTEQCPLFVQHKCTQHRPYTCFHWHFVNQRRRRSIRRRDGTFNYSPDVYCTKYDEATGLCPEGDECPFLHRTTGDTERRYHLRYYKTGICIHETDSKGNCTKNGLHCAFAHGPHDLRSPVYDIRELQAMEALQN

B1: chr1:39494447:39494448:+_ENSG00000168653_ENST00000372967|hu_mus|hu_hu_hu_mus_False|98_98 (ssRNA)
RNA: GGGAGUUCUACAGUCCGACGAUCGCACCGAGCGGCGAUCUUGUAGGGCUGUUCUGCGCUUAGGAACAUAAAGUGCCGGUCCAGGCUGAUGCCCAGCUUUUUCUGUAUGUCAAGGAAAGGCAUGGCUCUGCAGUGCCCUUGUCACAACAGAGGAUUGAGCAUCA
B2: chr16:75674161:75674162:-_ENSG00000065427_ENST00000302445|hu_hu|motif|central (ssRNA)
RNA: GGGAGUUCUACAGUCCGACGAUCCCUACCUGCCACCUUUAAGGUGAUGUCAGUCAGGUGAUCCCCAGGCUGCAGGUGACGGUAUUUUUGGAUGAAGUCAGUGAGUGAGAUGUCUACAUGGAACUUGUGUGGGUAUGGGUCUUCCAACAGAGGAUUGAGCAUCA
B3: 76004153_76004273_12107_CDS_ENSMUSG00000022565_ENSMUST00000071869|mouse|control|control (ssRNA)
RNA: GGGAGUUCUACAGUCCGACGAUCCUUCAUGGCCUGGAAGAGGGAGAUGAGUUUCCCAGAGUAGGGGUCCUUGUAGCCAGUGACGGCACGCUCAGCUGACAGCAGCUUGUCCUUGAACUCGGGGCCCACAAUACCCAUACGAACCAACAGAGGAUUGAGCAUCA
B4: chr11:93905761:93905762:+_ENSMUSG00000020859_ENSMUST00000103168|mus_mus|motif|central (ssRNA)
RNA: GGGAGUUCUACAGUCCGACGAUCCGCUGGCACCCCGGUAGAAAUAGAAAAGUGCACAAGCAGCAAAACAGAGAGAGAUACGGAGAUCGCAGAAUUAAUGACCACCGCCCCGCCAACAAAGCCAAACACAAACAGCAGCAUGCACAACAGAGGAUUGAGCAUCA
B5: chr13:113691719:113691720:-_ENSMUSG00000016018_ENSMUST00000022281|mus_hu|FALSE|FALSE (ssRNA)
RNA: GGGAGUUCUACAGUCCGACGAUCGUAUUCACCAGAAGAAAUCCAUCGGAAAUCCUUCCCAUCAAAUUUGCGGGCAUUUGUAAAUAAAACAGUUCUAGCUGGCAUGUUAAUUCCCAUAGCAAAGGUCUCCGUGGCAAAUAAGGCCAACAGAGGAUUGAGCAUCA
B6: chr7:135612788:135612789:-_ENSG00000105887_ENST00000393085|hu_mus|FALSE|FALSE (ssRNA)
RNA: GGGAGUUCUACAGUCCGACGAUCGCCAAGAGGUGAAAACAAAGGUCUCAAAACACCCUGUUGCAUUAUAUUGACUCAUAGACUGAUCAUGUGCCUUCCACUUCCUAGCAGAAUGUCCAACUCUAUAGCUGCUUGGCCUUUUGGCAACAGAGGAUUGAGCAUCA
B7: chr11:4127340:4127341:+_ENSG00000167325_ENST00000300738|hu_mus|hu_hu_hu_mus_False|28_38 (ssRNA)
RNA: GGGAGUUCUACAGUCCGACGAUCGGCAUAGUCAGGGUGCUUCGUGGUCAAGGUCGCGGCUGUCUCAGCAGCCAGGGUGUCCAGUUCCACUGUGGUGACCCCACUGUACAAGCCUUGGAUUACUUUCAUGGUGAUCUGAGCAGGCAACAGAGGAUUGAGCAUCA
B8: chr2:202488911:202488912:-_ENSG00000155755_ENST00000286196|hu_mus|hu_hu_hu_mus_False|18_78 (ssRNA)
RNA: GGGAGUUCUACAGUCCGACGAUCAUUGAAACAUUUUUCAUAAUCUCCAGUAGCAUUCAGUAUUAUAGUAACAAAAGCUCAAUUGUAAAUACAUGUAUCUUAUAAAAAUACACUUAAAUUUAAAAACGGGGAGCGCAGGCGCCACAACAGAGGAUUGAGCAUCA
B9: chr2:202488911:202488912:-_ENSG00000155755_ENST00000286196|hu_mus|hu_hu_hu_mus_False|58_68 (ssRNA)
RNA: GGGAGUUCUACAGUCCGACGAUCAUUGAAACAUUUUUCAUAAUCUCCAGUAGCAUUUCAGCAUUAUUAAUCAAAAAAUCUAUUACAAAUACAUGUAUCUUAUAAAAAUACACUUAAAAACACGAGUGGGGAGCGCAGGCGCCACAACAGAGGAUUGAGCAUCA
B10: chr2:202488911:202488912:-_ENSG00000155755_ENST00000286196|hu_mus|hu_hu_hu_mus_False|18_68 (ssRNA)
RNA: GGGAGUUCUACAGUCCGACGAUCAUUGAAACAUUUUUCAUAAUCUCCAGUAGCAUUUCAGCAUUAUUAAUCAAAAACUCAAUUGUAAAUACAUGUAUCUUAUAAAAAUACACUUAAAUUUAAAAACGGGGAGCGCAGGCGCCACAACAGAGGAUUGAGCAUCA
B11: chr4:24541891:24541892:-_ENSG00000109606_ENST00000336812|perfect_dup|FALSE|FALSE (ssRNA)
RNA: GGGAGUUCUACAGUCCGACGAUCGGAUCCCAAUUCAGUCAGAUCUCCAUCAUCAUUUAAAGCAGCCAAAUAAUUCAAAAGUUCUAGGGCUCUCAUCAGAGUUUCAGGAGCUGGUGGGUCCAUAAAAUCAAAGUGUACCAAGUCCAACAGAGGAUUGAGCAUCA
B12: chr15:96529919:96529920:-_ENSMUSG00000022462_ENSMUST00000023099|mus_hu|FALSE|FALSE (ssRNA)
RNA: GGGAGUUCUACAGUCCGACGAUCUCUCUAUUCUCACGCAGACGUCUUCAGUGGGUUUCUCUCAGUCAAAUACAAAUCAUAAAAAACAAACAAAAAAUUUCCCCAAAUCCAACAACAGGCAGGAAAAAUAAUUUUAAUAAAAAACAACAGAGGAUUGAGCAUCA
B13: chr17:62500844:62500845:-_ENSG00000108654_ENST00000583239|hu_hu|FALSE|FALSE (ssRNA)
RNA: GGGAGUUCUACAGUCCGACGAUCCUUGAUAAAAAUUCUUCUCAAAUUUAGGCAGCUCAUCAAGAUUCCACUUCUUUUUAACUAAUUUCUCCCCAGGGUUUCCAAACUUCUUUCCAGAUAAGGGCCCUGCCCUACUUCCUCCAACAACAGAGGAUUGAGCAUCA
B14: chr2:216981417:216981418:+_ENSG00000079246_ENST00000392132|hu_hu|hu_hu_hu_mus_True|48_48 (ssRNA)
RNA: GGGAGUUCUACAGUCCGACGAUCCUGAUACUGGUCCUUGCCAGCAAGGGCAUUAUCAGUGCCAUCUGUGCCAUAGAGGACUAACGCAAUCUCAUCCUUGCUCUCCGAAAAUACCUGUCGUUGGACAAACAUAGUCAUCACUUUCAACAGAGGAUUGAGCAUCA
B15: 132431906_132432936_2116_CDS_ENSG00000170606_ENST00000304858|human|control|control (ssRNA)
RNA: GGGAGUUCUACAGUCCGACGAUCUCUCAUUUCAUACACAUAUUCCUCCACUGCGUUCUUAGCAUCAUUCCGCUCCUUCUCCAGUUUAUCCUGCAUGAUCAUCUUACCCUCAUUUUCAAUGUACAAGUUGAGCAUCUCUCUGUCCAACAGAGGAUUGAGCAUCA
B16: 96523144_96524318_649_CDS_ENSMUSG00000031751_ENSMUST00000053766|mouse|control|control (ssRNA)
RNA: GGGAGUUCUACAGUCCGACGAUCGGAAAGGUAUUCAAAUCUGUCUUUGCAGAGCUGAACCAUCAGAUGCAGGAAGACAAGUCCAGCAAACCAGAGGCACCACAUCACCACUUCCUCCACAGUCUGGACAUUCAGCACUCCAAACAACAGAGGAUUGAGCAUCA
B17: chr18:33606911:33606912:-_ENSG00000141425_ENST00000399022|hu_mus|FALSE|FALSE (ssRNA)
RNA: GGGAGUUCUACAGUCCGACGAUCUUCCAAUUUAUGUUCUUUCUCUGCAAGGGCUUCCUUUUGACAACGAAGAAAAUCUGCUAACAUUCGGGUGAGUUGCUUUCUAUCAUCUAUUUCUGCCGCCAGUCUGCCAUUAUAAUCUGCCAACAGAGGAUUGAGCAUCA
B18: chr12:48362563:48362564:+_ENSG00000134291_ENST00000256686|hu_hu|hu_hu_hu_mus_False|58_88 (ssRNA)
RNA: GGGAGUUCUACAGUCCGACGAUCUCCGUCAAGCCCUUCGAUAGACCCAUAGACUCUAAACUGUAAUCACUUUGUAUUUCUAAAAAAAAGAAACGCCAAAAACUUUCCAAAAAGCGGGGGUGGGGUGAGGCGGGAGGGGGAGGUCAACAGAGGAUUGAGCAUCA
B19: 419052_420092_3597_CDS_ENSG00000073614_ENST00000399788|human|control|control (ssRNA)
RNA: GGGAGUUCUACAGUCCGACGAUCUUCUAUUAGUUCUUUUACUUUUUUCCUCCUAUUUUUGCCACUCCCAUAUACACCAAUGUCGGUCCGGGGGCUCAGCACCUGUAACAAUGUAUGGCUAGAAUUCUUCUUAAGAAACGUCCGCAACAGAGGAUUGAGCAUCA
B20: chr7:888068:888069:+_ENSG00000164828_ENST00000456758|hu_hu|motif|central (ssRNA)
RNA: GGGAGUUCUACAGUCCGACGAUCUUGAACUAAAAAUGAUGAAAAAGAUGAUGCAGUGUAUCUGGCCAGCCACAAAAUCCGGUUCACGUAGAAAGACGCACCGCAUUUUUGAUUCCUGUCCCUAGAAUAAACUCUCGACACGGGCAACAGAGGAUUGAGCAUCA
B21: chr19:40639365:40639366:-_ENSMUSG00000025007_ENSMUST00000025979|mus_mus|motif|central (ssRNA)
RNA: GGGAGUUCUACAGUCCGACGAUCGGCUGCCACCUGGGGUAGACAGUCAGGGCGAGACUCAAAGAUCACCAGUAAAACACCGGUUGGGACAGUCACUUGUUCUAACUCCAGGUUUUUGGCAAUCCGAGUCCGGCGCAGGACGCGCAACAGAGGAUUGAGCAUCA
B22: chr2:168997265:168997266:-_ENSG00000198648_ENST00000355999|hu_mus|motif|central (ssRNA)
RNA: GGGAGUUCUACAGUCCGACGAUCUUUAUUCCGUGUAACAUCACCCCCUGUGGCUAAGAAUGCGCUUACUCCAAAAUCUGCGGUUUGUACUGAGCCAUCCUCACCCAGAAGAAUAUUUCCAGCUUUCAAAUCCCUAUGGAUCUGCAACAGAGGAUUGAGCAUCA

The full ranking holds about 24,000 sequences; the median of “enrichment r” is about 0.99, and the highest 2% start at about 3.7. This excerpt belongs to a sample that is enriched for the highest values.

The target of this test is T1, UNK ZnF1-3. The test is described as follows: nsRBNS (natural sequence RNA bind-n-seq); RBNS binding buffer (assumed for nsRBNS): 25 mM Tris pH 7.5, 150 mM KCl, 3 mM MgCl2, 0.01% Triton X-100, 500 ug/ml BSA, 20 U/ml SUPERase-In, 4 C; UNK is unkempt and MSI1 is Musashi-1; names of the RNAs are library labels; protein concentration not given here; high values mean tight binding.
B1 gave a binding signal of 0.548 enrichment R. Under B2 stands 0.761 enrichment R; under B3, 1.29 enrichment R. Under B4 stands 2.32 enrichment R.

In the case of B5, the binding signal came to 1.77 enrichment R. Take B6: the binding signal was found to be 1.02 enrichment R. As for B7, the binding signal was 1.08 enrichment R. Molecule B8 showed a binding signal of 5.43 enrichment R.

As to B9, the binding signal was 14 enrichment R. In turn, B10 yielded a binding signal of 7.64 enrichment R. Under B11 stands 1.58 enrichment R; under B12, 3.81 enrichment R. Consider B13, for which the binding signal was determined as 1.55 enrichment R. For B14, the binding signal came to 0.666 enrichment R. The molecule B15 had a binding signal of 0.774 enrichment R. As for B16, the binding signal stood at 2.02 enrichment R. Under B17 stands 0.802 enrichment R.

Take B18: the binding signal amounted to 1.85 enrichment R. For the molecule B19, the binding signal was determined as 0.677 enrichment R. On to B20, for which the binding signal was found to be 1.34 enrichment R. B21 came in with a binding signal of 1.58 enrichment R. For the molecule B22, the binding signal was 0.927 enrichment R.
